According to PubChem BioAssay AID938 (National Center for Advancing Translational Sciences (NCATS), 2007):
Values joined by “and” are separate entries in the source; they are usually repeats but may differ in a detail not shown here. Equal values may be shown once. Out of some 73,000 compounds screened, about 1,800 (2.5%) were called active. Not shown: some 13% with an inconclusive outcome. The sample holds actives, similar compounds and a random draw of the others, so the mix is not that of the screen. Calls come from the whole dose curve; as a rule, active = well fitted activation curve with a large enough effect; inconclusive = small, poorly fitted or top-dose-only effect; inactive = no such curve, though single readings can be large or run the other way.

Test: qHTS Assay for Agonists of the Thyroid Stimulating Hormone Receptor: Activators of Intracellular cAMP Concentrations in Parental HEK 293; note: nearly all actives have a fitted effect of over 55% in size; for activation: % of control where 0% means no effect
Settings: parental HEK293 CNG cAMP sensor, membrane potential fluorescence; series mostly up to 57.1 µM; activation: at the top concentration
Procedure, shortened: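 Parental HEK 293 cells stably expressing a modified CNG channel (no TSHR) report cAMP rise as membrane depolarization. Membrane potential dye with 100 uM RO 20-1724 was loaded for 60 min at room temperature, then compound added for 30 min; fluorescence read at 590 nm.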
Potency is the fitted concentration of half-maximal effect.

Row | Compound | activation | Potency
1 | Cc1cc(C)c(C#N)c(SCc2ccccc2C(=O)O)n1 | 5.96% (inactive) | 
2 | CO[C@@H]1COC(=O)[C@H](Cc2ccccc2)NC(=O)C/C=C\[C@@H](C)[C@H](OC)COC(=O)[C@@H](C)NC(=O)C/C=C\[C@H]1C | 8.45% [at 11.4 µM] (inactive) and -4.16% [at 11.4 µM] (inactive) | 
3 | Cc1ccc(S(=O)(=O)Cn2nnnc2CN2CCN(Cc3ccc4c(c3)OCO4)CC2)cc1 | 20% (inactive) | 
4 | CCOC(=O)C1CCN(C(=O)Cn2cc(C#N)c3ccccc32)CC1 | -2.07% (inactive) | 
5 | O=C(Nc1cccnc1)c1ccc2c(c1)OCO2 | 4.06% (inactive) | 
6 | N[C@H](C(=O)O)c1ccc(C(=O)O)c(O)c1 | -2.63% (inactive) | 
7 | CCCNC(=O)OC[C@@H]1O[C@H](c2ccccc2)C=C[C@@H]1Oc1ccc(OC)cc1 | 1.38% [at 11.4 µM] (inactive) | 
8 | CCCC(=O)N1c2ccc(-c3csc(N)n3)cc2CC1C (stereo unspecified) | -11.7% (inactive) | 
9 | CC(C)CO | 35.2% (inactive) | 
10 | CN1CCC2(CC1)NC(=O)NC2=O | 2.1% (inactive) | 
11 | CN1CCC(CNC(=O)c2ccc(-n3c(=O)c(=O)[nH]c4ccccc43)cc2)CC1 | -0.798% (inactive) | 
12 | CCOc1ccc2c(c1)cc(CN(C(=O)CC)C1CCCCC1)c1nnnn12 |  | 20 µM (active)
13 | Cc1cc(/C=N/n2cnnc2)c(C)n1-c1ccc2ncccc2c1 |  | 3.98 µM (active)
14 | O=C(CNCCO)NC12CC3CC(CC(C3)C1)C2 | 6.62% (inactive) | 
15 | CCC(C)(C)N=C(NC#N)Nc1cccnc1 | 0.273% (inactive) | 
16 | COc1ccc(CCN2CNc3c(c(=O)n(C)c(=O)n3C)C2)cc1OC | 1.78% (inactive) | 
17 | Cc1c2c(nc3ccccc13)-c1cccc(=O)n1C2 | -3.79% (inactive) | 
18 | CC(C)(C)n1nc2c(c1NC(=O)c1ccc(S(=O)(=O)N3CCCC3)cc1)CS(=O)C2 (stereo unspecified) | 9.47% (inactive) | 
19 | Cc1ccccc1NC(=O)c1cc(S(=O)(=O)N2CCOCC2)cs1 | -8.26% (inactive) | 
20 | CC(Cc1ccccc1)C(=O)N(C)Cc1ccccc1 (stereo unspecified) | 16.5% (inactive) | 
21 | CCn1c(CNc2ccc(OC)cc2)nnc1SCC(=O)c1ccc(OC)cc1 | 3.65% (inactive) | 
22 | N[C@@H](C(=O)O)c1ccc(P(=O)(O)O)cc1 | -0.407% (inactive) | 
23 | CCOc1ccc(CN(Cc2ccco2)C(c2cccs2)c2nnnn2C(C)(C)C)cc1 (stereo unspecified) | 21.3% (inactive) | 
24 | COc1ccc(OC)c(C(=O)c2ccc(C(=O)O)cc2)c1 | 2.61% (inactive) | 

Row | Compound | activation | Potency
25 | C=CCn1c(COc2ccccc2)nnc1SCC(=O)NCC(=O)OCC | -0.938% (inactive) | 
26 | CCCn1c(C(O)c2cc(OC)ccc2OC)nc2ccccc21 (stereo unspecified) | 17.2% (inactive) | 
27 | CC1CN(C2CCCCC2)c2nc3c(c(=O)n(C)c(=O)n3C)n2C1 (stereo unspecified) | -0.0916% (inactive) | 
28 | COc1ccc(NC(=O)CCNC(=O)Cn2ccc3ccccc3c2=O)c(OC)c1 | -3.68% (inactive) | 
29 | C/C(=C\C(=O)c1ccccc1)Nc1cccc(O)c1 | 5.02% [at 11.4 µM] (inactive) | 
30 | C/C(CCN1CCc2nc(-c3ccccc3)c(-c3ccccc3)cc2C1)=N\O[C@@H](C)c1cn([C@@H]2COC[C@@H]2O)nn1 | 0.56% [at 11.4 µM] (inactive) | 
31 | COCCCNC(=O)CCc1nc2cccnc2n1Cc1ccc(OC)cc1 | -5.11% (inactive) | 
32 | O=C(CSC1=Nc2ccccc2C2=NC(c3ccccc3)C(=O)N12)NCC1CCCO1 (stereo unspecified) | -0.0353% (inactive) | 
33 | O=P(O)(CN1CCCCC1)CN1CCCCC1 | 4.02% (inactive) | 
34 | Cc1ccc(C(=O)N2CCN(C3CCCCC3)CC2)s1 | -11.9% (inactive) | 
35 | O=C(c1csnn1)N1CCC[C@@]2(CCN(Cc3nccs3)C2)C1 |  | 3.98 µM (active)
36 | COCc1nc2ccccc2n1Cc1ccccc1Br |  | 31.6 µM (active)
37 | CC1CCCCN1CC(=O)NCc1ccc2c(c1)OCO2 (stereo unspecified) | 10% (inactive) | 
38 | COc1ccc(-c2c3c(=O)n(C)c(=O)n(C)c3cn2NC(C)=O)cc1 | -1.58% (inactive) | 
39 | CC(=O)N1[C@H](C)C=C[C@]1(Cc1ccccc1)C(=O)NCc1ccccn1 | 7.85% (inactive) | 
40 | Cc1cc(C)n(C(=O)c2ccc(C)c(S(=O)(=O)N3CCOCC3)c2)n1 | 23.4% (inactive) | 
41 | COCCn1c(-c2ccc(OC)c(OC)c2)nc2ccccc21 | 10.2% (inactive) | 
42 | COc1ccccc1CNc1ncncc1-c1cccnc1 | 3.51% (inactive) | 
43 | Cc1ccc(Cn2c(C)nc3c(c2=O)c2nc4ccccc4nc2n3Cc2ccco2)cc1 | 2.46% (inactive) | 
44 | COc1ccc(C2C(C#N)=C(N)Oc3n[nH]c(C)c32)cc1CN1CCN(c2ccc(F)cc2)CC1 (stereo unspecified) | -7.97% (inactive) | 
45 | COCCn1c(CN2CCC(Cc3ccccc3)CC2)nc2c1c(=O)n(C)c(=O)n2C | 24.7% (inactive) | 
46 | Cc1cc(OCC(=O)O)c(Cl)cc1Cl | 18.1% [at 11.4 µM] (inactive) | 
47 | COC(=O)[C@@]1(Cc2ccc(F)cc2)[C@H]2c3cc(C(=O)N4CCCC4)n(Cc4ccc(OC(F)(F)F)cc4)c3C[C@H]2CN1C(=O)c1ccccc1 |  | 1.58 µM (active)
48 | Fc1ccc(-c2nnc3sc(-c4ccc5c(c4)OCO5)nn23)cc1 | 23.4% (inactive) | 

Row | Compound | activation | Potency
49 | COc1ccc(OC)c(C(=O)c2coc3ccc(OC)cc23)c1 |  | 10 µM (active)
50 | Cc1nc2nc[nH]n2c(=O)c1NC(=O)c1cccc(OCC(C)C)c1 | 4.26% (inactive) | 
51 | COC(=O)c1ccccc1NC(=O)Cn1nc(C(F)(F)F)c2c1CCC2 |  | 25.1 µM (active)
52 | C(=C\c1ccccc1)/CSc1nnc(-c2cccnc2)n1Cc1ccco1 |  | 15.8 µM (active)
53 | COc1ccc(N2C(=O)CCC(C(=O)N(C)C3CCCCC3)C2c2ccc(OC)c(OC)c2)cc1 (stereo unspecified) | -2.67% (inactive) | 
54 | COc1cccc(C(=O)Nc2c3c(nn2-c2cccc(C)c2C)CS(=O)(=O)C3)c1OC | 17.4% (inactive) | 
55 | Oc1c(Cl)cc(Cl)c(Cl)c1Cc1c(O)c(Cl)cc(Cl)c1Cl |  | 10 µM (active)
56 | CCC(c1nnnn1Cc1ccco1)N(CCc1ccccc1)Cc1cc2cccc(C)c2[nH]c1=O (stereo unspecified) |  | 12.6 µM (active)
57 | CCOC(=O)[C@]1(C(/C=C/c2ccco2)NC(=O)OC)CCCC1=O (stereo partly specified) | 0.322% [at 11.4 µM] (inactive) | 
58 | Oc1ccc2ccccc2c1C=NCc1c(O)ccc2ccccc12 | 1.97% [at 11.4 µM] (inactive) | 
59 | CC(Sc1nc2ccccc2c(=O)n1Cc1ccco1)C(=O)c1ccccc1 (stereo unspecified) |  | 15.8 µM (active)
60 | O=C(O)CSCc1nc2ccccc2s1 | 19.3% (inactive) | 
61 | O=C(c1ccc([N+](=O)[O-])cc1)[C@@H](Br)[C@@H](Br)c1ccnc2ccccc12 | 8.13% [at 11.4 µM] (inactive) | 
62 | CN(Cc1ccco1)c1cc(-c2ccccc2C(F)(F)F)ncn1 | 22.4% (inactive) | 
63 | CCOc1cccc(-c2nnc3sc(COc4ccc(OC)cc4)nn23)c1 |  | 31.6 µM (active)
64 | NS(=O)(=O)c1cc(C(=O)O)c(Cl)c([N+](=O)[O-])c1Cl | -3.67% [at 11.4 µM] (inactive) | 
65 | Cc1ccnc(N)c1 | 16.3% (inactive) | 
66 | N#CC1=C(N)OC2=C(C(=O)CCC2)C1C1CC=CCC1 (stereo unspecified) | 9.36% (inactive) | 
67 | Cc1ccc(C(c2nnnn2C(C)(C)C)N2CCc3ccccc3C2)cc1 (stereo unspecified) | 10.3% (inactive) | 
68 | O=C(CSc1nnc(-c2ccoc2)o1)N1CCOCC1 | -3.67% (inactive) | 
69 | Cc1nnc(N(Cc2ccco2)C(=O)c2ccno2)s1 | 3.12% (inactive) | 
70 | COc1ccc(CN2CC(C(=O)NCCN3CCN(c4ccccc4F)CC3)CC2=O)cc1 (stereo unspecified) | 11.9% (inactive) | 
71 | C=CCOC(=O)C(C(C)=O)C(NC(=O)OC)c1ccccc1 (stereo unspecified) | 4.24% [at 11.4 µM] (inactive) | 
72 | CCc1ccc(-c2nnn(Cc3nc4ccccc4s3)n2)cc1 |  | 15.8 µM (active)

Row | Compound | activation | Potency
73 | CCOC(=O)C(C(=O)OCC)C(C#N)c1ccccc1 (stereo unspecified) | 14.2% (inactive) | 
74 | N#CC1=C(SCc2ccccc2)NC(=O)C(C#N)C12CCCC2 (stereo unspecified) |  | 31.6 µM (active)
75 | Cc1ccc(C(C(=O)NC2CCCCC2)N(C(=O)c2csnn2)C2CC2)o1 (stereo unspecified) | 17.2% (inactive) | 
76 | CCOC(=O)C1CCN(c2ncnc3c2oc2ccc(Br)cc23)CC1 |  | 25.1 µM (active)
77 | Cc1cccc(CC(=O)Nc2c3c(nn2-c2cccc(Cl)c2)CS(=O)C3)c1 (stereo unspecified) |  | 10 µM (active)
78 | Cc1cccc(C2c3c(n(C)c(=O)n(C)c3=O)N=C3c4ccccc4C(=O)C32)c1 (stereo unspecified) | -19.4% (inactive) | 
79 | O=C(CC1(O)C(=O)N(CN2CCOCC2)c2ccccc21)c1ccccc1 (stereo unspecified) | 1.28% (inactive) | 
80 | CCc1ccc(NC(=O)CSc2nc3ccccc3c(=O)n2CCN2CCOCC2)cc1 |  | 31.6 µM (active)
81 | Cc1ccc(-c2nc(CS(=O)CC(=O)N3CCN(c4ncccn4)CC3)c(C)o2)cc1 (stereo unspecified) | 5.16% (inactive) | 
82 | COC(=O)C(C(=O)OC)[C@@H]1CCCC(=O)C1 | 4.23% [at 11.4 µM] (inactive) | 
83 | CCOC(=O)c1cc2sccc2n1Cc1ccc(C#N)cc1 |  | 15.8 µM (active)
84 | Cn1nnc(NC(=O)CSc2ncn[nH]2)n1 | 1.91% (inactive) | 
85 | O=C(CN1CCN(c2ccccc2F)CC1)c1ccc2c(c1)OCO2 | 5.84% (inactive) | 
86 | CO[C@@H]1COC(=O)C/C=C\[C@H](C)[C@@H](NS(=O)(=O)c2ccc(C)cc2)COC(=O)C/C=C\[C@@H]1C | 2.07% [at 11.4 µM] (inactive) and 4.9% [at 11.4 µM] (inactive) | 
87 | CCCCOC(=O)NCN1C(=O)C2C3C=CC(C3)C2C1=O (stereo unspecified) | 2.49% (inactive) | 
88 | c1ccc(Oc2ccccc2)cc1 | -32.5% (inactive) | 
89 | COC(=O)c1ccc(C2C3=C(Nc4nnnn42)c2ccccc2OC3)cc1 (stereo unspecified) |  | 12.6 µM (active)
90 | Cn1nnnc1SCC(=O)N1CCN(Cc2ccccc2)CC1 | -19.6% (inactive) | 
91 | Cc1ccc(C(=O)NC2CC(C)(C)NC(C)(C)C2)c(C)c1 | 0.884% (inactive) | 
92 | Cc1cccc(-n2ncc3c(N4CCc5ccccc54)ncnc32)c1 | 9.9% (inactive) | 
93 | O=C(c1cnccn1)N1CCC2(CCN(Cc3cc(C(F)(F)F)cc(C(F)(F)F)c3)CC2)CC1 | 9.35% (inactive) | 
94 | c1ccc(COc2nsnc2N2CCOCC2)cc1 | 27.1% (inactive) | 
95 | CCOc1ccc2nc(NCCNS(=O)(=O)c3ccccc3)c(C#N)cc2c1 | 26.9% (inactive) | 
96 | COc1ccc(N2CCN(C3CC(=O)N(c4ccc5c(c4)OCCO5)C3=O)CC2)cc1 (stereo unspecified) | -2.22% (inactive) | 
